Where “and” joins values, the source holds several entries; their conditions need not be identical. Equal values may be shown once. In all, about 57,000 compounds went through this assay and about 200 (0.35%) were called active. This is one part of a sample in which actives are shown more often than they occur.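 How the source made its calls: active means mean inhibition of replicates at least 50% and every single replicate also reaching 50%; inconclusive means mean inhibition at least 50% but some replicate falls below 50%; inactive means mean inhibition under 50%.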
Each compound was assayed against Histone-lysine N-methyltransferase EZH2 (Homo sapiens) (UniProt Q15910) (assay: EZH2/PRC2 methyltransferase inhibitors, primary screen, biochemical, DELFIA time-resolved fluorescence, single point (AID 651548;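 further: dimethyl H3K27 on biotinylated H3 21-44 peptide detected by antibody; plate controls were median neutral control wells for no effect and median positive control wells for full effect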)). Conditions: PRC2 H3K27 methylation, DELFIA TRF, 1 h; at 12.5 µM; active compounds read high.
Histone-lysine N-methyltransferase EZH2 (Homo sapiens), sequence (Q15910 whole entry, looked up): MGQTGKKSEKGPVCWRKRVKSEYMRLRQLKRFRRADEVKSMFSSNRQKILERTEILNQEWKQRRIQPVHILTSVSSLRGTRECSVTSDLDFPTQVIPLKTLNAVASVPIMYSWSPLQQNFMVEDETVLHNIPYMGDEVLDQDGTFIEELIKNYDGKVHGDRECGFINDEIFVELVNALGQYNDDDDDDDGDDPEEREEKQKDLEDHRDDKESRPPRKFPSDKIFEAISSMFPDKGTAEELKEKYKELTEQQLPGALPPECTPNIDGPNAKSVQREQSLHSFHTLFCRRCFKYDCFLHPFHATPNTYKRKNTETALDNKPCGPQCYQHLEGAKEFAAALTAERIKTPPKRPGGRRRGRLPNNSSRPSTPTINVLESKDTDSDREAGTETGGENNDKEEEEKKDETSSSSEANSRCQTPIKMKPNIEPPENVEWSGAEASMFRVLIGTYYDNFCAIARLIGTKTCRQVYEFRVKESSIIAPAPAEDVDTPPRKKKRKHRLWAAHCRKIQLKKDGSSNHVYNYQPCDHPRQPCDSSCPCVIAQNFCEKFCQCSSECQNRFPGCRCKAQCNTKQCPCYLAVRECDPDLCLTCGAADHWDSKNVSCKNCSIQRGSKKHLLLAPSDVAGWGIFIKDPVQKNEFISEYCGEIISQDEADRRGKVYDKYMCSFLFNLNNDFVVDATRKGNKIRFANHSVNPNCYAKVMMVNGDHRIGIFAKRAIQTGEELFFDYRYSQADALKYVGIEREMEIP

inhibition, inactive:
CN(C)C(=O)C[C@H]1C[C@@H]2c3cc(NC(=O)NC4CCCCC4)ccc3O[C@@H]2[C@@H](CO)O1 9.52%, CCCN(C)C[C@H]1OCCCC[C@@H](C)Oc2ccc(NC(=O)Nc3ccc(F)cc3)cc2C(=O)N([C@@H](C)CO)C[C@H]1C 18.6%, CCC(=O)N1C[C@H](C)[C@H](OC)CN(C)C(=O)c2ccc(NC(=O)c3cnccn3)cc2OC[C@@H]1C 10.3%, O=C(C[C@@H]1C[C@H]2c3cc(NC(=O)CC4CC4)ccc3O[C@H]2[C@@H](CO)O1)NCc1ccc2c(c1)OCO2 -6.28%, O=C(Nc1ccccc1)N[C@H]1CC[C@H](CCNC(=O)c2ccccc2F)O[C@H]1CO -1.66%, O=C(N[C@@H]1CC[C@@H](CCNS(=O)(=O)Cc2ccccc2)O[C@@H]1CO)c1ccccc1F -4.43%, COc1ccc(CNC(=O)C[C@H]2CC[C@H](NC(=O)Nc3ccc4c(c3)OCO4)[C@H](CO)O2)cc1 13.2%, CO[C@H]1CN(C)C(=O)c2ccc(NC(=O)c3cnccn3)cc2OC[C@@H](C)N(C(C)=O)C[C@H]1C 7.05%, O=C(C[C@H]1C[C@H]2c3cc(NC(=O)Nc4ccccc4)ccc3O[C@H]2[C@H](CO)O1)NC1CCCC1 2.44%, COC(=O)[C@H](Cc1ccc(N=[N+]=[N-])cc1)N1CC2=C[C@@H](C3CC3)n3c(=O)n(C)c(=O)n3[C@H]2[C@@H]1[C@@H](O)Cc1ccccc1 1.09%, O=C(C[C@@H]1CC[C@@H](NC(=O)c2ccc3c(c2)OCO3)[C@H](CO)O1)NCc1ccc(F)cc1 -0.86%, O=C(C[C@H]1C[C@H]2c3cc(NC(=O)CC4CC4)ccc3O[C@H]2[C@H](CO)O1)NCc1ccccc1 -28.9%, C[C@@H]1CN([C@H](C)CO)S(=O)(=O)c2ccc(C#CC3CCCCC3)cc2O[C@H]1CN(C)C(=O)Cc1ccncc1 -42.6% and -20.9%, CN(C)CC(=O)N[C@@H]1CC[C@H](CCn2cc(C3CCCC3)nn2)O[C@H]1CO -5.37%, CCC(=O)N1C[C@@H](C)[C@H](OC)CN(C)C(=O)c2ccc(NC(=O)COC)cc2OC[C@@H]1C 2.05%, COc1cccc(S(=O)(=O)N[C@H]2C=C[C@@H](CC(=O)NCc3ccc(F)cc3)O[C@@H]2CO)c1 13.3%, COCC(=O)N(C)C[C@@H]1Oc2ncc(C#C[C@H](C)O)cc2C(=O)N([C@@H](C)CO)C[C@@H]1C -0.468%, COCC(=O)Nc1ccc2c(c1)C(=O)N(C)C[C@H](OC)[C@@H](C)CN(CC1CC1)[C@@H](C)CO2 9.52%, O=C(C[C@H]1CC[C@H](NC(=O)c2ccncc2)[C@H](CO)O1)Nc1ccccc1 16.3%, O=C(C[C@@H]1C[C@@H]2c3cc(NC(=O)Nc4ccc(F)cc4)ccc3O[C@@H]2[C@H](CO)O1)NCC(F)(F)F -13.1%, C[C@@H](NC(=O)C[C@@H]1C[C@@H]2c3cc(NC(=O)c4cccnc4)ccc3O[C@@H]2[C@H](CO)O1)c1ccccc1 4.89%, C[C@H](CO)N1C[C@H](C)[C@@H](CN(C)C(=O)c2cccc(F)c2)Oc2cc(-c3cncnc3)ccc2S1(=O)=O 14.3% and -4.79%, O=C(CCCCCCC(=O)Nc1ccccc1O)N/N=C/c1ccc(C(F)(F)F)cc1 -17.5%, CNC[C@@H]1Oc2cc(C#CC3(O)CCCC3)ccc2S(=O)(=O)N([C@@H](C)CO)C[C@H]1C -0.413%, C[C@@H]1CN([C@H](C)CO)S(=O)(=O)c2ccc(C#Cc3ccccc3F)cc2O[C@@H]1CN(C)C(=O)c1ccc2c(c1)OCO2 -7.72%, O=C(C[C@@H]1C=C[C@H](NC(=O)Nc2ccc(C(F)(F)F)cc2)[C@H](CO)O1)NCc1cccc(F)c1 -12.8%, C[C@H](O)C#Cc1ccc2c(c1)O[C@H](CN(C)C(=O)C1CC1)[C@@H](C)CN([C@H](C)CO)S2(=O)=O 7.79%, COc1ccc(C(=O)Nc2ccc3c(c2)OC[C@H](C)N(C(C)=O)C[C@@H](C)[C@@H](OC)CN(C)C3=O)cc1 -11.8%, COCC#Cc1cnc2c(c1)C(=O)N([C@H](C)CO)C[C@H](C)[C@H](CN(C)C(=O)Nc1cc(F)ccc1F)O2 0.676%, O=C(C[C@H]1C[C@@H]2c3cc(NS(=O)(=O)c4ccc(F)cc4)ccc3O[C@@H]2[C@H](CO)O1)NCc1cccc(F)c1 -5.18%, C[C@@H]1CN([C@@H](C)CO)S(=O)(=O)c2ccc(C#CCC3CCCC3)cc2O[C@@H]1CN(C)C -6.13%, COc1cccc(S(=O)(=O)N[C@H]2C=C[C@H](CC(=O)NCc3ccc(Cl)cc3)O[C@@H]2CO)c1 7.24%, O=C(Nc1ccccc1)N[C@@H]1CC[C@H](CCn2cc(C3(O)CCCC3)nn2)O[C@@H]1CO -9.38%, O=C(C[C@@H]1C=C[C@@H](NC(=O)C2CC2)[C@H](CO)O1)NCCCN1CCOCC1 -1.42%, C[C@@H]1CN([C@H](C)CO)C(=O)c2cccc(NC(=O)CCCCCC(=O)Nc3ccccc3N)c2O[C@H]1CN(C)Cc1ccc(Oc2ccccc2)cc1 -2.58%, CO[C@H]1CN(C)C(=O)c2cc(NC(=O)NC(C)C)ccc2OC[C@@H](C)NC[C@@H]1C 4.41%, COc1cccc(S(=O)(=O)Nc2ccc3c(c2)[C@@H]2C[C@@H](CC(=O)NCc4ccc(Cl)cc4)O[C@H](CO)[C@@H]2O3)c1 -2.95%, CN1CCN(C(=O)C[C@@H]2C[C@@H]3c4cc(NC(=O)c5ccc6c(c5)OCO6)ccc4O[C@@H]3[C@H](CO)O2)CC1 -2.8%, CN(C)CC(=O)Nc1ccc2c(c1)[C@H]1C[C@@H](CC(=O)NCc3ccccn3)O[C@@H](CO)[C@H]1O2 -17%, O=C(C[C@@H]1C[C@@H]2c3cc(NC(=O)C4CCC4)ccc3O[C@@H]2[C@@H](CO)O1)NCCN1CCCCC1 -3.85%, CN(C)CC(=O)N[C@@H]1CC[C@@H](CCn2cc(C3CC3)nn2)O[C@H]1CO -8.32%, O=C(C[C@H]1CC[C@H](NC(=O)Nc2ccccc2F)[C@@H](CO)O1)NCc1ccccc1 4.86%, CCC(=O)Nc1ccc2c(c1)C(=O)N(C)C[C@H](OC)[C@@H](C)CN(Cc1cccnc1)[C@H](C)CO2 2.36%, CCC(=O)N1C[C@@H](C)[C@H](OC)CN(C)C(=O)c2ccc(NC(=O)NC(C)C)cc2OC[C@H]1C 5.57%, COc1ccccc1-c1cn(CC[C@H]2CC[C@@H](NC(=O)Cc3ccccn3)[C@@H](CO)O2)nn1 9.32%, COc1cccc(NC(=O)N[C@@H]2C=C[C@H](CC(=O)NCc3ccccn3)O[C@H]2CO)c1 -2.05%, C[C@@H]1CN([C@H](C)CO)S(=O)(=O)c2ccc(-c3ccccc3)cc2O[C@@H]1CN(C)C(=O)C1CC1 7.84%, C[C@@H](NC(=O)C[C@@H]1CC[C@H](NC(=O)Cc2ccccn2)[C@H](CO)O1)c1ccccc1 5.38%, C[C@@H]1CN([C@@H](C)CO)S(=O)(=O)c2ccc(C3=CCCCC3)cc2O[C@@H]1CN(C)C(=O)CN(C)C -15.1%, O=C(N[C@@H]1CC[C@@H](CC(=O)N2CCc3ccccc3C2)O[C@@H]1CO)C1CCOCC1 -3.58%, COc1cccc(NC(=O)Nc2ccc3c(c2)C(=O)N(C)C[C@@H](OC)[C@H](C)CN(CC2CC2)[C@H](C)CO3)c1 -8.45%, O=C(Nc1ccccc1)Nc1ccc2c(c1)[C@@H]1C[C@@H](CC(=O)N3CCCCC3)O[C@H](CO)[C@@H]1O2 -1.6%, CC(C)NC(=O)N[C@@H]1C=C[C@@H](CC(=O)N2CCCCC2)O[C@@H]1CO 7.89%, CN(C)C(=O)C[C@H]1CC[C@H](NC(=O)NC2CCCC2)[C@@H](CO)O1 6.6%, C[C@@H]1CN([C@H](C)CO)S(=O)(=O)c2ccc(C#CCN(C)C)cc2O[C@@H]1CN(C)C(=O)C1CCCCC1 1.46%, CC(C)NC(=O)N[C@@H]1CC[C@H](CC(=O)NC2Cc3ccccc3C2)O[C@H]1CO -19.2%, COc1cccc(-c2ccc3c(c2)O[C@H](CN(C)C(=O)c2ccccc2F)[C@@H](C)CN([C@@H](C)CO)S3(=O)=O)c1 0.0695%, O=C(N[C@H]1CC[C@@H](CCNC(=O)C2CCC2)O[C@@H]1CO)c1ccncc1 -3.82%, O=C(C[C@@H]1C[C@@H]2c3cc(NC(=O)Nc4ccccc4F)ccc3O[C@@H]2[C@@H](CO)O1)NCCc1ccccc1 -11.7%, CCC(=O)Nc1ccc2c(c1)OC[C@@H](C)N(Cc1cncnc1)C[C@H](C)[C@@H](OC)CN(C)C2=O -1.64%, COc1cccc(NC(=O)N[C@H]2C=C[C@@H](CC(=O)Nc3ccc(-c4ccccc4)cc3)O[C@@H]2CO)c1 -1.25%, C[C@@H]1CN([C@H](C)CO)C(=O)c2cc(NC(=O)CCCN(C)C)ccc2O[C@@H](C)CCCCO[C@H]1CN(C)CC1CCCCC1 -6.09%

inhibition, active:
CCCCc1nn(-c2ccccc2C(F)(F)F)c(=O)n1Cc1ccc(-c2ccccc2S(=O)(=O)NC(=O)c2sccc2C)cc1 62%

Reference: PubChem BioAssay AID651548 (Broad Institute, 2012)
